Laboratory results as given in PubChem BioAssay (NCATS).
Records with an inconclusive call do not appear. Active and inactive are the calls of the source. Calls follow the shape of the dose curve; as a rule, active = well fitted curve in the direction sought with a large enough effect; inconclusive = small, poorly fitted or top-dose-only effect, or another doubt; inactive = no such curve, though single readings can be large; an effect the other way counts as inactive or inconclusive.

Columns and labels:
[1] = MCF7 Cancer Cell Toxicity qHTS against the NCATS CANVASS Library (AID 1347369); details: MCF7 viability, ATP luminescence (CellTiter-Glo), 72 h; at 46 µM (top of the series)
How it was run: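 This 72 hr qHTS scored MCF7 viability by CellTiterGlo luminescence, with 500 cells/well; bortezomib titration ran as control.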

[2] = qHTS for ATAD5 Antagonist screened against the NCATS CANVASS Library (AID 1347370); details: HEK293T-ATAD5-luc, 5-FUrd stimulated, luminescence, 16 h; series mostly up to 46.1 µM
How it was run: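 HEK293T cells with a stably integrated ATAD5-controlled luciferase reporter were exposed to compounds (11-pt) alongside 10 uM 5-fluorouridine as ATAD5 stabilizer for 16hr at 37C. Viability was read by CellTiter-Fluor fluorescence, then ATAD5 by luminescence.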

[3] = J3T Cancer Cell Toxicity qHTS against the NCATS CANVASS Library (AID 1347371); details: J3T dog glioma viability, ATP luminescence, 72 h; series mostly up to 46.1 µM
How it was run: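 Viability of the J3T glioma line from dog is scored by ATP luminescence after a 72 hr incubation with natural products.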

[4] = target: Nuclear receptor subfamily 1 group I member 3 (Homo sapiens) (UniProt Q14994); test: qHTS for Constitutive Androstane Receptor (CAR) Antagonist screened against the NCATS CANVASS Library (AID 1347372); details: HepG2-hCAR-CYP2B6 luciferase, CITCO-stimulated antagonist mode; series mostly up to 46.1 µM
How it was run: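 HepG2 cells stably carrying hCAR and a CYP2B6-2.2kb luciferase reporter were exposed to compounds plus 50 nM CITCO for 24hr at 37C. CAR activity was read by ONE-Glo luminescence, with viability measured first by CellTiter-Fluor.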

[5] = target: Nuclear receptor subfamily 1 group I member 3 (Homo sapiens) (UniProt Q14994); test: qHTS for Constitutive Androstane Receptor (CAR) Agonist screened against the NCATS CANVASS Library (AID 1347373); details: HepG2-hCAR-CYP2B6 luciferase reporter, ONE-Glo luminescence; series mostly up to 46.1 µM
How it was run: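 CAR agonism is scored as CYP2B6-promoter luciferase induction in a double-stable transfected HepG2 line, where 1.5uM PK11195 is included in each well. Compounds were tested over a 24hr exposure.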

[6] = qHTS for Hypoxia signaling pathway (HIF-1) antagonists against the NCATS CANVASS Library (AID 1347374); details: HRE-bla ME-180 cells, HIF-1 beta-lactamase reporter, CoCl2; series mostly up to 38.3 µM
How it was run: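 HRE-bla ME-180 cells (2,000/well, 0.5% dialyzed FBS) were pre-incubated 5 h, then given an 11-point compound series plus CoCl2 (60 uM solution as added) for 17 h at 37C. CCF4 β-lactamase read (ex 405, em 460/530 nm) after 2 h at RT.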

[7] = qHTS for Hypoxia signaling pathway (HIF-1) agonists against the NCATS CANVASS Library (AID 1347375); details: HRE-bla ME-180 cells, HIF-1 beta-lactamase reporter, 17 h; series mostly up to 38.3 µM
How it was run: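 Inducers of HIF-1 signaling were detected in ME-180 cells bearing an HRE-driven beta-lactamase reporter after 17 h compound exposure. Activity came from CCF4-AM FRET emission ratio (460/530 nm) in qHTS format.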

[8] = 10-beta competent E. coli microbial cell viability qHTS against the NCATS CANVASS Library (AID 1347376); details: E. coli 10-beta viability, BacTiter-Glo ATP luminescence, overnight; series mostly up to 46.1 µM
How it was run: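 Cytotoxicity toward competent E. coli is scored from cellular ATP content via BacTiter-Glo luminescence following overnight compound exposure at 37C, 5% CO2.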

[9] = DH5-alpha competent E. coli microbial cell viability qHTS against the NCATS CANVASS Library (AID 1347377); details: BacTiter-Glo ATP luminescence, overnight; series mostly up to 46.1 µM
How it was run: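 Cell viability of competent DH5-alpha E. coli is scored from ATP content by luminescence. Cells sit overnight at 37C with compound across an 11-point concentration series.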

[10] = qHTS for H2AX Agonists against the NCATS CANVASS Library (AID 1347378); details: CHO-K1 H2AX phosphorylation, HTRF TR-FRET, 3 h; series mostly up to 76.9 µM
How it was run: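 Signal is the 665/620 nm emission ratio from europium cryptate and d2 antibody pair, rising with S139-phosphorylated H2AX. CHO-K1 cells saw test agents for 3 hr at 37C; detection ran 24 hr at room temperature.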

[11] = qHTS for Inflammasome Signaling Inhibitors: IL-1-beta AlphaLISA screen against the NCATS CANVASS Library (AID 1347379); details: THP-1 LPS/ATP, IL-1B AlphaLISA secretion, 16 h; series mostly up to 57.5 µM
How it was run: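 Human THP-1 cells were pretreated 1 hr at 37 °C with compounds (up to 57.5 uM final), then stimulated with LPS (250 ng/mL final) and ATP (1.25 mM final). Secreted IL-1B was read by AlphaLISA after 16 hr.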

[12] = qHTS for Antimalaria activity screened against the NCATS CANVASS Library (AID 1347380); details: P. falciparum Dd2 growth, SYBR Green fluorescence, 72 h; series mostly up to 28.7 µM
How it was run: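 Growth inhibition of asexual erythrocytic P. falciparum Dd2 was quantified by SYBR Green DNA staining. Cultures grew 72 h with compound (11-point series) in hypoxic gas at 37C; lysis and staining lasted 18 h.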

[13] = Inflammasome Signaling qHTS Counterscreen: IL-1-beta AlphaLISA counterscreen against the NCATS CANVASS Library (AID 1347381); details: Purified IL-1beta AlphaLISA signal interference counterscreen; series mostly up to 57.5 µM
How it was run: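 To flag interference with the AlphaLISA read-out, a known amount of purified IL-1-beta (4 pg) replaced cell supernatant. Detection used anti-IL-1-beta acceptor beads, biotinylated antibody and streptavidin donor beads at room temperature.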

[14] = Cytotoxicity qHTS for assessment of Hepg2 cells membrane integrity screened against the NCATS CANVASS Library (AID 1347387); details: HepG2 LDH release (CytoTox-ONE) fluorescence, 5 h; series mostly up to 46.1 µM
How it was run: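 Fluorescence proportional to lysed-cell number, from LDH leaking out of HepG2 cells exposed 5 hr at 37C to 0.59 nM - 46 uM compound (11-point qHTS), is measured after 10 min with CytoTox-ONE.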

[15] = qHTS assay for small molecule disruptors of mitochondrial membrane potential screened against the NCATS CANVASS Library (AID 1347389); details: HepG2 mitochondrial membrane potential, m-MPI red/green ratio, 1.5 h; series mostly up to 46.1 µM
How it was run: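 Compounds tested in 11-point qHTS series on HepG2 cells for 1 hr; membrane-potential dye added for 30 min at 37C. Lower red-to-green ratio indicates loss of potential.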

[16] = Secretion counterscreen for inhibitors of the SERCaMP assay screened against the NCATS CANVASS Library (AID 1347390); details: SH-SY5Y constitutive GLuc secretion, luminescence, 20 h; series mostly up to 76.6 µM
How it was run: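 Natural products are titrated in an 11-point series up to 77 uM onto SH-SY5Y-GLuc STOP cells for 20 h. Secreted reporter activity is measured as coelenterazine-driven luminescence, with Brefeldin A on each plate.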

[17] = qHTS for activators of Nrf2/ARE signaling pathway screened against the NCATS CANVASS Library (AID 1347391); details: ARE-bla HepG2, beta-lactamase reporter, 16 h; series mostly up to 46.1 µM
How it was run: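 Cells carrying an ARE-driven beta-lactamase reporter (HepG2 background) are dosed for 16 h, then stained with CCF4. Cell viability in the same wells is measured by CellTiter-Glo luminescence.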

[18] = qHTS for activators of dead-cell proteases activity screened against the NCATS CANVASS Library (AID 1347392); details: HepG2 cytotoxicity, dead-cell protease luminescence, 5 h; series mostly up to 46.1 µM
How it was run: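 HepG2 cells (2000/well) attached 18 h at 37C, then exposed 5 h to compounds (11-point qHTS). Dead-cell protease activity read as luminescence from cell-impermeant AAF-aminoluciferin substrate after 15 min at room temperature.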

[19] = qHTS for inhibitors of ER calcium dysfunction: SERCaMP assay screened against the NCATS CANVASS Library (AID 1347393); details: SH-SY5Y GLuc-SERCaMP (Gaussia luciferase released on ER calcium loss) secretion, thapsigargin, luminescence; series mostly up to 76.6 µM
How it was run: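 qHTS in SH-SY5Y reporter cells: 16 h compound pretreatment, 4 h thapsigargin, then secreted Gaussia luciferase measured by luminescence.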

[20] = Vero-766 cells viability qHTS against the NCATS CANVASS Library: Counterscreen for Zika virus inhibition assay (AID 1347394); details: Vero 766 viability, CellTiter-Glo luminescence, 72 h; series mostly up to 46.1 µM
How it was run: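 Counterscreen for toxicity: Vero 766 cells exposed 72 h to an 11-point compound series, viability by CellTiter-Glo.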

Measured: outcome

Nuclear receptor subfamily 1 group I member 3 (Homo sapiens), sequence (Q14994 whole entry, looked up): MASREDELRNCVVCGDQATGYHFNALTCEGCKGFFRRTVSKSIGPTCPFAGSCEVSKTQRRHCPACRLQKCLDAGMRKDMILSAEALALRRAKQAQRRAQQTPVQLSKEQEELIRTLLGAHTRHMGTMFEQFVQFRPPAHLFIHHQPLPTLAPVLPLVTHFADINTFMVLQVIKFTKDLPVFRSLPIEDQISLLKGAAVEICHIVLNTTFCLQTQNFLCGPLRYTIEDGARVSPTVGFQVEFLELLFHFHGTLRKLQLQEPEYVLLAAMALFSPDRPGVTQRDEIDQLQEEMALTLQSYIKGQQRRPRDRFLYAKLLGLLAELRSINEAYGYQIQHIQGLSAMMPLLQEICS

CN(C)CCc1c[nH]c2ccccc12
inactive: all assays above
